Bioassay records: PubChem, National Center for Advancing Translational Sciences (NCATS)
MARV entry inh – inhibitors of Marburg virus binding or entry into cells | Marburg virus pseudotype entry/binding inhibition, cell-based | Potency, µM (series often up to 49.2 µM), inactives show at the highest dose activity change, negative = inhibition, actives largely listed as inhibitors | actives 6.5% (n = 18,000) | AID 720532
LASV entry inh – Lassa virus entry inhibition; Potency, µM (doses to about 49.2 µM), for the others: at the highest dose activity change, negative = inhibition, actives largely listed as inhibitors; actives 4.1% (n = 18,000); Lassa virus pseudotyped entry inhibition, cell-based qHTS
* marks the source's active call; other numbers are inactive results; ? = inconclusive; nt = no result given; ! = not confirmed by another sample; [ ] = another dose, or the depositor's remark. Compounds with a hit are over-represented: about 8.6% of the library has one in this group of screens. Calls come from the whole dose curve; tested in HEK293 cells. % is set by controls: 0 for no effect and ±100 for the full control effect; potency is the fitted concentration of half-maximal effect.

SMILES | MARV entry inh | LASV entry inh
CCCCCC(=O)N1C[C@@H](n2cc(COC(=O)c3ccccc3)nn2)[C@H](O)C[C@H]1c1ccccc1 | -15% | 15%
CC(=O)[C@H]1CC[C@H]2[C@@H]3CC[C@@H]4C[C@H](O)CC[C@]4(C)[C@H]3CC[C@]12C | 0% | -3%
Oc1cc[c]([Hg][Cl])cc1 | 3.5µM* | 4.5µM*
COc1ccccc1C(=O)N(Cc1cc2cc3c(cc2nc1N(C)C)OCO3)CC1CCCO1 (stereo not drawn) | 13µM* | 11µM*
C=CCOC(=O)C(C(C)=O)[C@@H](NC(=O)OC)c1ccc(Cl)cc1 (stereo partly drawn) | -10%[8.59 µM] | -4%[8.59 µM]
CC[C@H]1CN2CC[C@@H]1C[C@H]2[C@@H](O)c1ccnc2ccc(OC)cc12 | ? | 4%[17.8 µM]
COc1ccc(C2CC(=O)c3ccc(OC)cc3O2)cc1 (stereo not drawn) | -5% | 2%
COC(=O)C1(C(=O)OC)C/C=C\C/C=C\c2ccccc2[C@@H]1C[N+](=O)[O-] | 4% | 5%
OCc1cc(C(O)CNCCCCCCOCCCCc2ccccc2)ccc1O (stereo not drawn) | 16µM* | ?
CC(=O)Oc1ccc(C2(c3ccc(OC(C)=O)cc3)Oc3ccccc3NC2=O)cc1 | -21% | 10µM*
c1ccc2nc3ccccc3cc2c1 | ? | -27%
CN1CCCN([C@@H](c2ccccc2)c2ccc(Cl)cc2)CC1 | 11µM* | -11%[17.8 µM]
CC(C)C[C@@H](CC(=O)N[C@@H](CCCN)CC(=O)N[C@@H]1CCCC[C@H]1C(=O)N[C@H](CC(=O)N[C@@H](CCC(=O)O)CC(=O)O)Cc1c[nH]c2ccccc12)NC(=O)[C@@H]1CCCC[C@H]1N | 3% | 10%
CCCCCCCCc1ccc(-c2ccc(C(=O)O)cc2)cc1 | -1% | 9%
COc1ccc(/C=C/C(=O)OCCC(C)C)cc1 | 18% | 18%
C[C@@H](c1ccccc1)N1C(=O)[C@@H]2[C@H]3[C@H](O)[C@H](O)CC(=NNC(=O)OCc4ccccc4)[C@@H]3CC[C@H]2C1=O | -18%[8.59 µM] | -28%[8.59 µM]
CCCCCCCCCCCCCCCCCC[N+](C)(C)CCC[Si](OC)(OC)OC | 4% | -16%
C/C(=C\CO)CCO | -15% | -1%
C[C@]12CC[C@@H]3c4ccc(O)cc4CC[C@H]3[C@@H]1CC[C@@H]2O | 7% | 14µM*!
Cc1ncc2c(c1CNC(=O)c1cncs1)CCN(C(=O)c1csc(-c3cccs3)n1)C2 | 35µM* | -21%
C(=C\c1ccccc1)/CN1CCN(C(c2ccccc2)c2ccccc2)CC1 | -11%[17.8 µM] | -25%[17.8 µM]
Cc1ncc2c(c1CNC(=O)c1cncs1)CCN(C(=O)c1ccc(C(F)(F)F)cc1)C2 | ? | -11%
CN1[C@@H](CC(=O)c2ccccc2)CCC[C@H]1C[C@H](O)c1ccccc1 | 28µM* | ?
CCON=O | -18% | 10µM*
COC(=O)C/C=C/[C@@H](C)[C@@H](Cc1ccccc1Br)OC | -3% | 1%
SMILES | MARV entry inh | LASV entry inh
CC[C@@]12CCCN3CCc4c(n(c5ccccc45)[C@](O)(C(=O)OC)C1)[C@H]32 | ? | -8%
COC(=O)C1=C(C(=O)OC)[C@@H]2N(C)c3ccccc3[C@@]23CCC(=O)N(Cc2ccco2)C3=N1 | 16%[8.59 µM] | nt
Clc1ccccc1-c1nc(N2CCNCC2)c2ccccc2n1 | ? | -12%
CC(C)Nc1ccc(Nc2ccccc2)cc1 | 28µM* | ?
COc1cc(=O)n2c(c1C(=O)N(C)Cc1cscn1)CCN(C(=O)c1cccc(C)c1C)CC2 | 4% | -14%
CN1CCN2c3ncccc3Cc3ccccc3C2C1 (stereo not drawn) | ? | 1%
Nc1c2c(nc3ccccc13)CCCC2 | 10µM* | ?
O=C(OCc1cn([C@@H]2CN(CC3CCCCC3)[C@@H](c3ccccc3)C[C@@H]2O)nn1)c1ccccc1 | -28% | nt
CCC1C(=O)NCCN1Cc1ccc2c(c1)CN(Cc1cccc(OC)c1OC)CCO2 (stereo not drawn) | 0% | 2%
O=S(=O)(NCc1nnc2n1CCN(Cc1ccccc1Cl)CC2)c1ccccc1 | -23% | 2%
O=S(=O)(/C=C/c1ccccc1)N1CCC(n2c(C3CCCO3)nc3cccnc32)CC1 (stereo not drawn) | -14% | -9%
CC[C@H](C)[C@H](NC(=O)[C@@H]1CCCN1C(=O)[C@H](Cc1cnc[nH]1)NC(=O)[C@@H](NC(=O)[C@H](Cc1ccc(O)cc1)NC(=O)[C@@H](NC(=O)[C@H](CCCN=C(N)N)NC(=O)CNC)C(C)C)[C@@H](C)CC)C(=O)O | 11% | -13%
COc1ccc(NC(=O)c2ccc(-c3ccc(C)c4ccccc34)o2)cc1 | 14% | 26%
NC1CCc2cc(O)c(O)cc2C1 (stereo not drawn) | 22µM*! | 0%
CC(C)C[C@H]1COc2cc(F)ccc2S(=O)(=O)N1 | -21% | ?
COC(=O)CC=C[C@@H](C)[C@@H](Cc1ccccc1Br)OC | -4%[8.59 µM] | nt
CCCC[C@@H](C)/C=C(C)/C=C(\C)C(=O)NC1=C[C@@](O)(/C=C/C=C/C=C/C(=O)NC2=C(O)CCC2=O)[C@@H]2O[C@@H]2C1=O | 5.6µM* | 16µM*
CN(CCO)C(=O)c1cn(C2CCN(Cc3ccc4ccccc4c3)CC2)nn1 | -29% | -4%
CCOC(=O)N1CCC(=C2c3ccc(Cl)cc3CCc3cccnc32)CC1 | -17% | 32µM*!
NC[C@@H]1O[C@H](c2ccccc2)Cc2c1ccc(O)c2O | ? | -16%
Cc1nn(-c2ccccc2)c(C)c1CC(=O)NCC1Cc2cc(F)cc(-c3cccnc3)c2O1 (stereo not drawn) | -11% | -13%
CC(C)(C)OC(=O)NC(NC(=O)OCC1c2ccccc2-c2ccccc21)C(=O)O (stereo not drawn) | -22% | -9%
CCC1(C2CCN(Cc3cc4ccccc4o3)CC2)NC(=O)N(CC2COc3ccccc3O2)C1=O (stereo not drawn) | 32µM* | -30%
C=CCN1C(=O)[C@]2(OCCC=C[C@H]2C)c2c(Br)cccc21 | 54%[8.59 µM] | -1%[8.59 µM]
CCCCN(CCCC)C(=S)[S-].CCCCN(CCCC)C(=S)[S-].[Zn+2] | 6.3µM* | 11µM*
CN(C)CC/C=C1/c2ccccc2COc2ccc(CC(=O)O)cc21 | 22% | -13%
O=C1NCN(c2ccccc2)C12CCN(CCCOc1ccc(F)cc1)CC2 | 18µM* | 16µM*
O=P(O)(O)C(O)(Cn1ccnc1)P(=O)(O)O | 12% | -6%
